Measured values as given in PubChem BioAssay (NCI).
The panel holds about 79,000 compounds, 15% with a hit somewhere; the sample as a whole holds those more often. A number with no mark means an inactive call. Calls of active or inactive are those of the source. Rule as the data show it: active = growth inhibition above about 70%; inactive = the rest.

Assay: NCI Yeast Anticancer Drug Screen. Data for the mec2-1 strain (AID 157)
Conditions: S. cerevisiae mec2-1 strain, at 50.0 µM, hits give high values
In short: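 Cells of the genetically defined mec2-1 yeast strain are incubated with test compound. Inhibition of growth is calculated against vehicle-treated controls.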

SMILES | growth inhibition
NC(N)=NOCC(=O)O | -14.7%
COC(=O)[C@@H](CO)NC(=O)OC(C)(C)C | -15%
OCCCCCCCCCCCO | 2.3%
NC(=O)N/N=C1\CCCCC12CCCCC2 | 6.25%
N/C(=N\C(=O)OCCOC(=O)/N=C(/N)c1ccccc1)c1ccccc1 | -8.5%
Cn1c(=O)c2c(ncn2C2C(=O)NNC2=O)n(C)c1=O | -8.45%
CSc1nc(=O)cc(N)n1C | -1.55%
COC(=O)CCc1nc2ccccc2c(=O)[nH]1 | 1.05%
COC(=O)c1cc(-c2ccc3ccccc3c2)[nH]c(=O)c1C#N | 35.2%
CC(=O)Nc1ccc(Cc2ccc3[nH]c(=O)cc(C)c3c2)cc1 | 18.6%
O=C(O)c1nc(N=Nc2ccc(S(=O)(=O)O)cc2)[nH]c1C(=O)O | -4.85%
S=C(NCCS)Nc1ccccc1 | -11.4%
N#CNC(=O)c1ccc(Cl)cc1 | -12.5%
CC(C)c1ccc2c(c1)CC[C@H]1[C@](C)(COCCC#N)CCC[C@]21C | -28.2%
O=c1cc(C=Nc2ccc(-c3csc(-c4ccccc4)n3)cc2)[nH]c(=S)[nH]1 | 91.2% (active)
N#Cc1c(C(=O)NN)c2c(-c3ccc4ccccc4c3)n[nH]c(=O)c2[nH]c1=O | 23.4%
COc1cccc(/C=C2\C(=O)N(C(=O)c3ccc(NC(C)=O)cc3)N=C2C)c1 | -25.8%
COc1ccc(C(=O)NC(=S)Nc2cc(C(F)(F)F)ccc2Cl)cc1 | 0.1%
CC(C)=CC(=O)OC1C2C(C)C(=O)OC2C(O)C(C)C2C=CC(=O)C21C (stereo not given) | -3.6%
O=C(COc1ccc(Cl)cc1)Oc1c(Cl)cc(Cl)cc1Cl | 97.8% (active)

SMILES | growth inhibition
CC(C)(O)CCC(C)(C)O | -19.1%
CC(=O)Nc1cc(N)ccc1C | 4.45%
CCOC(=O)C(C)(C(=O)OCC)c1c[n+]([O-])c2ccccc2c1[N+](=O)[O-] | -5.15%
CCCc1c(C(=O)O)c(-c2cccc3ccccc23)c(CCC)c2c1-c1cccc3cccc-2c13 | 35%
CC1CCCCN1S(=O)(=O)N(C)C (stereo not given) | 27.1%
Brc1ccncc1 | -47.5%
CC1(C)COC(CCl)OC1 | 17.9%
COC(=O)c1nnn(-c2ccc(C)c(C)c2)c1C(=O)c1ccccc1 | -2.5%
CC(=O)Nc1c(C(N)=O)cnn1-c1ccccc1 | 26.6%
CN(C)c1ccc(/C=C(\C#N)c2c(Br)cccc2Br)cc1 | -18.8%
CCSC(N)=Nc1ccccc1 (tested in a mixture with another compound) | 9.5%
Nc1nc(N)c(-c2ccc(Cl)cc2)c(CNc2cccc([N+](=O)[O-])c2)n1 | 91.3% (active)
CC1(C)OC2CC(=O)OCC23C1CC(=O)C1(C)C3CCC2(C)C(c3ccoc3)OC(=O)C3OC321 (stereo not given) | 1.4%
CC1CCCCC[N+]1(C)CCO (stereo not given) | -7.15%
CCCCCCCCCCCCCCCCCCNC(=S)N(C)C | 0.2%
O=S(=O)(OCCCC1CC2C=CC1C2)c1ccc(Br)cc1 (stereo not given) | -12.2%
CC(=O)O[C@@H]1[C@H]2[C@@H](OC(=O)c3ccccc3)[C@@H](C)C[C@]2(O)[C@H](OC(C)=O)[C@@]2(C)[C@@H]3C[C@@](C)(OC(C)=O)C[C@@H](OC(C)=O)[C@@]3(OC(C)=O)C[C@@]12C | -7.05%
O=NN(CCCl)C(=O)NCCc1cccc[n+]1[O-] | 14.3%
O=C(O)c1c[nH]c2cc(OCc3ccccc3)ccc2c1=O | -44.4%
Cc1cccc(C[P+](C/C=C/c2ccccc2)(c2ccccc2)c2ccccc2)c1 | 99.7% (active)

Assay: NCI Yeast Anticancer Drug Screen. Data for the sgs1 mgt1 strain (AID 161);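 also: 0% = growth of cultures given vehicle only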
Conditions: S. cerevisiae sgs1 mgt1 strain, at 50.0 µM, hits give high values
In short: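 Read-out: growth inhibition vs vehicle controls. Cells: mutant yeast strain deficient in DNA damage repair.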

SMILES | growth inhibition
NC(N)=NOCC(=O)O | -8.85%
COC(=O)[C@@H](CO)NC(=O)OC(C)(C)C | -24.1%
OCCCCCCCCCCCO | 4.35%
NC(=O)N/N=C1\CCCCC12CCCCC2 | -4.9%
N/C(=N\C(=O)OCCOC(=O)/N=C(/N)c1ccccc1)c1ccccc1 | -6.05%
Cn1c(=O)c2c(ncn2C2C(=O)NNC2=O)n(C)c1=O | -17.2%
CSc1nc(=O)cc(N)n1C | 9.55%
COC(=O)CCc1nc2ccccc2c(=O)[nH]1 | -6.05%
COC(=O)c1cc(-c2ccc3ccccc3c2)[nH]c(=O)c1C#N | 65.6%
CC(=O)Nc1ccc(Cc2ccc3[nH]c(=O)cc(C)c3c2)cc1 | 15.8%
O=C(O)c1nc(N=Nc2ccc(S(=O)(=O)O)cc2)[nH]c1C(=O)O | 9.8%
S=C(NCCS)Nc1ccccc1 | -2.15%
N#CNC(=O)c1ccc(Cl)cc1 | -11.1%
CC(C)c1ccc2c(c1)CC[C@H]1[C@](C)(COCCC#N)CCC[C@]21C | -14.2%
O=c1cc(C=Nc2ccc(-c3csc(-c4ccccc4)n3)cc2)[nH]c(=S)[nH]1 | 97.7% (active)
N#Cc1c(C(=O)NN)c2c(-c3ccc4ccccc4c3)n[nH]c(=O)c2[nH]c1=O | 30.4%
COc1cccc(/C=C2\C(=O)N(C(=O)c3ccc(NC(C)=O)cc3)N=C2C)c1 | -57%
COc1ccc(C(=O)NC(=S)Nc2cc(C(F)(F)F)ccc2Cl)cc1 | -11.2%
CC(C)=CC(=O)OC1C2C(C)C(=O)OC2C(O)C(C)C2C=CC(=O)C21C (stereo not given) | 9.6%
O=C(COc1ccc(Cl)cc1)Oc1c(Cl)cc(Cl)cc1Cl | 98.7% (active)

SMILES | growth inhibition
CC(C)(O)CCC(C)(C)O | 41.9%
CC(=O)Nc1cc(N)ccc1C | 1.65%
CCOC(=O)C(C)(C(=O)OCC)c1c[n+]([O-])c2ccccc2c1[N+](=O)[O-] | 19.3%
CCCc1c(C(=O)O)c(-c2cccc3ccccc23)c(CCC)c2c1-c1cccc3cccc-2c13 | 76% (active)
CC1CCCCN1S(=O)(=O)N(C)C (stereo not given) | -4.95%
Brc1ccncc1 | -1.55%
CC1(C)COC(CCl)OC1 | 11.3%
COC(=O)c1nnn(-c2ccc(C)c(C)c2)c1C(=O)c1ccccc1 | -15.2%
CC(=O)Nc1c(C(N)=O)cnn1-c1ccccc1 | 17.7%
CN(C)c1ccc(/C=C(\C#N)c2c(Br)cccc2Br)cc1 | -3.65%
CCSC(N)=Nc1ccccc1 (tested in a mixture with another compound) | 21.8%
Nc1nc(N)c(-c2ccc(Cl)cc2)c(CNc2cccc([N+](=O)[O-])c2)n1 | 97.7% (active)
CC1(C)OC2CC(=O)OCC23C1CC(=O)C1(C)C3CCC2(C)C(c3ccoc3)OC(=O)C3OC321 (stereo not given) | -0.55%
CC1CCCCC[N+]1(C)CCO (stereo not given) | -6.25%
CCCCCCCCCCCCCCCCCCNC(=S)N(C)C | 8.1%
O=S(=O)(OCCCC1CC2C=CC1C2)c1ccc(Br)cc1 (stereo not given) | -17.6%
CC(=O)O[C@@H]1[C@H]2[C@@H](OC(=O)c3ccccc3)[C@@H](C)C[C@]2(O)[C@H](OC(C)=O)[C@@]2(C)[C@@H]3C[C@@](C)(OC(C)=O)C[C@@H](OC(C)=O)[C@@]3(OC(C)=O)C[C@@]12C | -3.8%
O=NN(CCCl)C(=O)NCCc1cccc[n+]1[O-] | -14.1%
O=C(O)c1c[nH]c2cc(OCc3ccccc3)ccc2c1=O | -45.5%
Cc1cccc(C[P+](C/C=C/c2ccccc2)(c2ccccc2)c2ccccc2)c1 | 99.7% (active)
